Compounds without any hit were thinned out: in the full panel of roughly 83,000, 20% have a hit.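 Testing used 96-well plates and a 48-hour single-concentration exposure. Example: -40 means 40% of the starting cells died.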
Key:
Assay in all cases: NCI-60 one-dose screen, 48 h (100 = growth as untreated, 0 = no growth, -100 = all killed)
Settings in all cases: 10 µM; active = growth percent below 10; inactive = the rest
NCI-H23 lung = test system: NCI-H23 lung
NCI-H322M lung = test system: NCI-H322M lung
HOP-62 NSCLC = test system: HOP-62 NSCLC
NCI-H460 lung = test system: NCI-H460 lung
HOP-92 NSCLC = test system: HOP-92 NSCLC
NCI-H522 lung = test system: NCI-H522 lung
A549/ATCC NSCLC = test system: A549/ATCC NSCLC
786-0 renal = test system: 786-0 renal
COLO 205 colon = test system: COLO 205 colon
DU-145 prostate = test system: DU-145 prostate
K-562 leukemia = test system: K-562 leukemia
MALME-3M melanoma = test system: MALME-3M melanoma
MDA-MB-231 breast = test system: MDA-MB-231 breast
RXF 393 renal = test system: RXF 393 renal
SF-268 CNS = test system: SF-268 CNS
SF-295 CNS = test system: SF-295 CNS
SF-539 CNS = test system: SF-539 CNS
UACC-257 melanoma = test system: UACC-257 melanoma
M14 melanoma = test system: M14 melanoma

Measured: growth

CCOC(=O)c1ccc(NC(=S)P(=O)(c2ccccc2)c2ccccc2)cc1
inactive: NCI-H23 lung 102% | NCI-H322M lung 94.7% | HOP-62 NSCLC 105% | NCI-H460 lung 71.3% | HOP-92 NSCLC 78.1% | NCI-H522 lung 113% | A549/ATCC NSCLC 103% | 786-0 renal 101% | COLO 205 colon 115% | DU-145 prostate 113% | K-562 leukemia 56.2% | MALME-3M melanoma 108% | MDA-MB-231 breast 109% | RXF 393 renal 120% | SF-268 CNS 94.5% | SF-295 CNS 104% | SF-539 CNS 106% | UACC-257 melanoma 108% | M14 melanoma 97.7%

CNc1nc(NC)c2cn[nH]c2n1
inactive: NCI-H23 lung 104% | NCI-H322M lung 116% | HOP-62 NSCLC 104% | NCI-H460 lung 109% | HOP-92 NSCLC 84.9% | 786-0 renal 101% | COLO 205 colon 95.6% | DU-145 prostate 113% | K-562 leukemia 104% | MDA-MB-231 breast 108% | RXF 393 renal 101% | SF-268 CNS 114% | SF-295 CNS 98.4% | SF-539 CNS 103% | M14 melanoma 102%

O=P(O)(O)OCC(O)CO (stereo unspecified)
inactive: NCI-H23 lung 107% | NCI-H322M lung 107% | NCI-H460 lung 109% | HOP-92 NSCLC 96.1% | NCI-H522 lung 109% | A549/ATCC NSCLC 97.3% | 786-0 renal 101% | COLO 205 colon 110% | DU-145 prostate 107% | K-562 leukemia 113% | MALME-3M melanoma 110% | MDA-MB-231 breast 111% | RXF 393 renal 107% | SF-268 CNS 108% | SF-539 CNS 105% | UACC-257 melanoma 102% | M14 melanoma 101%

CCCCOC(=O)c1ccc(C(C)C)cc1
inactive: NCI-H23 lung 98.2% | NCI-H322M lung 96.3% | HOP-62 NSCLC 85.4% | NCI-H460 lung 109% | HOP-92 NSCLC 88.2% | NCI-H522 lung 83.1% | A549/ATCC NSCLC 77% | 786-0 renal 95.4% | COLO 205 colon 110% | DU-145 prostate 106% | K-562 leukemia 106% | MALME-3M melanoma 87% | MDA-MB-231 breast 109% | RXF 393 renal 112% | SF-268 CNS 100% | SF-295 CNS 101% | SF-539 CNS 96.6% | UACC-257 melanoma 77.3% | M14 melanoma 96.5%

O=S(=O)(Cc1ccccc1)c1ccccc1
inactive: NCI-H23 lung 105% | NCI-H322M lung 118% | HOP-62 NSCLC 104% | NCI-H460 lung 112% | HOP-92 NSCLC 105% | NCI-H522 lung 104% | A549/ATCC NSCLC 98.6% | 786-0 renal 101% | COLO 205 colon 112% | DU-145 prostate 107% | K-562 leukemia 103% | MALME-3M melanoma 106% | MDA-MB-231 breast 121% | RXF 393 renal 102% | SF-268 CNS 101% | SF-539 CNS 97.7% | UACC-257 melanoma 107% | M14 melanoma 104%

CCNc1nc2c(cnn2C)c(=O)[nH]1
inactive: NCI-H23 lung 99.7% | NCI-H322M lung 95.5% | HOP-62 NSCLC 101% | NCI-H460 lung 108% | NCI-H522 lung 98.4% | A549/ATCC NSCLC 109% | 786-0 renal 101% | COLO 205 colon 96.5% | DU-145 prostate 113% | K-562 leukemia 98.2% | MDA-MB-231 breast 110% | RXF 393 renal 94.6% | SF-268 CNS 104% | SF-295 CNS 103% | SF-539 CNS 104% | UACC-257 melanoma 115% | M14 melanoma 99.3%

CC(=O)/C(Cc1ccccc1)=N/O
inactive: NCI-H23 lung 97.3% | NCI-H322M lung 105% | NCI-H460 lung 105% | HOP-92 NSCLC 68% | NCI-H522 lung 74.3% | A549/ATCC NSCLC 95.4% | 786-0 renal 102% | COLO 205 colon 97.9% | DU-145 prostate 115% | K-562 leukemia 85.5% | MALME-3M melanoma 104% | MDA-MB-231 breast 100% | RXF 393 renal 109% | SF-268 CNS 104% | SF-295 CNS 105% | SF-539 CNS 91.9% | UACC-257 melanoma 89.5% | M14 melanoma 94.8%

O=C(O)COCC(=O)O
inactive: NCI-H23 lung 105% | NCI-H322M lung 97.6% | HOP-62 NSCLC 103% | NCI-H460 lung 107% | HOP-92 NSCLC 72.4% | NCI-H522 lung 94.3% | A549/ATCC NSCLC 91.6% | 786-0 renal 110% | COLO 205 colon 108% | DU-145 prostate 103% | K-562 leukemia 116% | MALME-3M melanoma 83.6% | MDA-MB-231 breast 106% | RXF 393 renal 102% | SF-268 CNS 92.6% | SF-295 CNS 89.7% | SF-539 CNS 104% | UACC-257 melanoma 87.9% | M14 melanoma 111%

S=C1CCCCCN1
inactive: NCI-H23 lung 105% | NCI-H322M lung 99.5% | HOP-62 NSCLC 92.9% | NCI-H460 lung 106% | HOP-92 NSCLC 103% | NCI-H522 lung 105% | A549/ATCC NSCLC 101% | 786-0 renal 107% | COLO 205 colon 111% | DU-145 prostate 110% | K-562 leukemia 107% | MALME-3M melanoma 107% | MDA-MB-231 breast 111% | RXF 393 renal 123% | SF-268 CNS 99.6% | SF-295 CNS 102% | SF-539 CNS 96.8% | UACC-257 melanoma 97.8% | M14 melanoma 105%

Source: PubChem BioAssay (NCI)
